Results from PubChem BioAssay AID1159580 (chemical genetic matrix, 2015).
The campaign covered roughly 5,500 compounds. About 2,000 (36%) were called active. About 18% were inconclusive and are not listed. Cut-off read from the data, not from the text of the source: active = normalized growth mostly below about 0.91 (no sharp cut-off); inconclusive = no clear call, values can overlap the other calls; inactive = mostly above about 0.92. The list shows a part of the results.

Assay: chemical genetic growth profiling, strain panel (AID 1159580);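 note: tested at 20 µM; growth read once vehicle control cultures reached saturation at 30 °C; 1 = growth at the plate median or of vehicle wells; lower values mean less growth of the strain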
Details: growth OD

Measured: normalized growth

COc1cc2c(cc1OC)C1C(=O)c3c(OC)cc4c(c3OC1CO2)CCC(C)(C)O4 (stereo unspecified)
inactive: S. cerevisiae deletion strains, locus YAL013W, strain DEP1, active compounds read low 1.01 | S. cerevisiae deletion strains, locus YBR021W, strain FUR4, active compounds read low 1.02 | S. cerevisiae deletion strains, locus YBR229C, strain ROT2, active compounds read low 1.02 | S. cerevisiae deletion strains, locus YCL029C, strain bik1, active compounds read low 0.987 | S. cerevisiae deletion strains, locus YDL035C, strain GPR1, active compounds read low 1 | S. cerevisiae deletion strains, locus YDL074C, strain BRE1, active compounds read low 1.03 | S. cerevisiae deletion strains, locus YDL101C, strain DUN1, active compounds read low 1.03 | S. cerevisiae deletion strains, locus YDL134C, strain PPH21, active compounds read low 1.02 | S. cerevisiae deletion strains, locus YDL185W, strain tfp1, active compounds read low 0.988 | S. cerevisiae deletion strains, locus YDL192W, strain arf1, active compounds read low 0.983 | S. cerevisiae deletion strains, locus YDR101C, strain arx1, active compounds read low 0.984 | S. cerevisiae deletion strains, locus YDR150W, strain NUM1, active compounds read low 1.02 | S. cerevisiae deletion strains, locus YDR162C, strain NBP2, active compounds read low 1.06 | S. cerevisiae deletion strains, locus YDR318W, strain mcm21, active compounds read low 0.988 | S. cerevisiae deletion strains, locus YDR388W, active compounds read low 0.99 | S. cerevisiae deletion strains, locus YDR502C, strain sam2, active compounds read low 0.997 | S. cerevisiae deletion strains, locus YEL061C, strain CIN8, active compounds read low 1.01 | S. cerevisiae deletion strains, locus YER110C, active compounds read low 0.985 | S. cerevisiae deletion strains, locus YER155C, strain BEM2, active compounds read low 1.02 | S. cerevisiae deletion strains, locus YER167W, strain BCK2, active compounds read low 1.01 | S. cerevisiae deletion strains, locus YGL078C, strain dbp3, active compounds read low 0.981 | S. cerevisiae deletion strains, locus YGL086W, strain mad1, active compounds read low 0.975 | S. cerevisiae deletion strains, locus YGL248W, strain PDE1, active compounds read low 1.02 | S. cerevisiae deletion strains, locus YGR078C, strain PAC10, active compounds read low 1.03 | S. cerevisiae deletion strains, locus YGR135W, strain pre9, active compounds read low 1.01 | S. cerevisiae deletion strains, locus YGR229C, strain SMI1, active compounds read low 1.01 | S. cerevisiae deletion strains, locus YGR252W, strain gcn5, active compounds read low 0.948 | S. cerevisiae deletion strains, locus YHR030C, strain SLT2, active compounds read low 1.01 | S. cerevisiae deletion strains, locus YHR079C, strain IRE1 (second series), active compounds read low 0.988 | S. cerevisiae deletion strains, locus YHR094C, strain hxt1, active compounds read low 0.987 | S. cerevisiae deletion strains, locus YHR129C, strain ARP1, active compounds read low 1.01 | S. cerevisiae deletion strains, locus YHR200W, strain rpn10, active compounds read low 0.993 | S. cerevisiae deletion strains, locus YIL066C, strain RNR3, active compounds read low 1.02 | S. cerevisiae deletion strains, locus YIL073C, strain SPO22, active compounds read low 0.948 | S. cerevisiae deletion strains, locus YIL125W, strain kgd1, active compounds read low 0.983 | S. cerevisiae deletion strains, locus YIR030C, strain dcg1, active compounds read low 0.985 | S. cerevisiae deletion strains, locus YJL095W, strain BCK1, active compounds read low 1.01 | S. cerevisiae deletion strains, locus YJL134W, strain LCB3, active compounds read low 1.01 | S. cerevisiae deletion strains, locus YJL168C, strain set2, active compounds read low 0.979 | S. cerevisiae deletion strains, locus YJL187C, strain SWE1 (second series), active compounds read low 1.02 | S. cerevisiae deletion strains, locus YJR043C, strain POL32, active compounds read low 1 | S. cerevisiae deletion strains, locus YJR075W, strain HOC1, active compounds read low 1.01 | S. cerevisiae deletion strains, locus YKL009W, strain mrt4, active compounds read low 0.999 | S. cerevisiae deletion strains, locus YKL068W, active compounds read low 0.983 | S. cerevisiae deletion strains, locus YKL085W, strain MDH1 (second series), active compounds read low 0.978 | S. cerevisiae deletion strains, locus YKL085W, strain MDH1, active compounds read low 0.978 | S. cerevisiae deletion strains, locus YKL190W, strain CNB1, active compounds read low 1.02 | S. cerevisiae deletion strains, locus YKR001C, strain vps1, active compounds read low 0.961 | S. cerevisiae deletion strains, locus YLR039C, strain RIC1, active compounds read low 0.964 | S. cerevisiae deletion strains, locus YLR058C, strain SHM2, active compounds read low 1.02 | S. cerevisiae deletion strains, locus YLR102C, strain apc9, active compounds read low 0.992 | S. cerevisiae deletion strains, locus YLR262C, strain YPT6, active compounds read low 0.994 | S. cerevisiae deletion strains, locus YLR268W, strain sec22, active compounds read low 0.972 | S. cerevisiae deletion strains, locus YLR330W, strain CHS5, active compounds read low 1.01 | S. cerevisiae deletion strains, locus YLR342W, strain FKS1 (second series), active compounds read low 0.981 | S. cerevisiae deletion strains, locus YLR371W, strain rom2, active compounds read low 0.988 | S. cerevisiae deletion strains, locus YLR418C, strain cdc73, active compounds read low 1 | S. cerevisiae deletion strains, locus YML016C, strain PPZ1, active compounds read low 1.02 | S. cerevisiae deletion strains, locus YML032C, strain rad52, active compounds read low 0.966 | S. cerevisiae deletion strains, locus YML124C, strain tub3, active compounds read low 0.99 | S. cerevisiae deletion strains, locus YMR078C, strain ctf18, active compounds read low 0.979 | S. cerevisiae deletion strains, locus YMR223W, strain ubp8, active compounds read low 0.973 | S. cerevisiae deletion strains, locus YMR263W, strain SAP30, active compounds read low 1.03 | S. cerevisiae deletion strains, locus YMR307W, strain GAS1, active compounds read low 0.99 | S. cerevisiae deletion strains, locus YNL067W, strain RPL9B, active compounds read low 1.03 | S. cerevisiae deletion strains, locus YNL128W, strain TEP1, active compounds read low 1.02 | S. cerevisiae deletion strains, locus YNL153C, strain GIM3, active compounds read low 1.03 | S. cerevisiae deletion strains, locus YNL233W, strain BNI4, active compounds read low 1.04 | S. cerevisiae deletion strains, locus YNL250W, strain rad50, active compounds read low 0.968 | S. cerevisiae deletion strains, locus YNL271C, strain bni1, active compounds read low 0.981 | S. cerevisiae deletion strains, locus YNL298W, strain CLA4, active compounds read low 1 | S. cerevisiae deletion strains, locus YNL307C, strain MCK1, active compounds read low 0.969 | S. cerevisiae deletion strains, locus YNL322C, strain KRE1, active compounds read low 1.02 | S. cerevisiae deletion strains, locus YNR052C, strain pop2, active compounds read low 0.976 | S. cerevisiae deletion strains, locus YOL006C, strain TOP1, active compounds read low 1.04 | S. cerevisiae deletion strains, locus YOL012C, strain htz1 0.96 | S. cerevisiae deletion strains, locus YOL147C, strain pex11, active compounds read low 0.988 | S. cerevisiae deletion strains, locus YOR061W, strain CKA2, active compounds read low 1.02 | S. cerevisiae deletion strains, locus YOR069W, strain VPS5, active compounds read low 1.01 | S. cerevisiae deletion strains, locus YOR136W, strain idh2, active compounds read low 0.981 | S. cerevisiae deletion strains, locus YOR144C, strain elg1, active compounds read low 0.994 | S. cerevisiae deletion strains, locus YOR184W, strain ser1, active compounds read low 0.95 | S. cerevisiae deletion strains, locus YOR316C, strain cot1, active compounds read low 0.98 | S. cerevisiae deletion strains, locus YPL055C, strain LGE1, active compounds read low 1.05 | S. cerevisiae deletion strains, locus YPL241C, strain CIN2, active compounds read low 1.01 | S. cerevisiae deletion strains, locus YPR119W, strain clb2, active compounds read low 0.983 | S. cerevisiae deletion strains, locus YPR141C, strain kar3, active compounds read low 0.966 | S. cerevisiae deletion strains, locus YPR163C, strain tif3, active compounds read low 0.976 | S. cerevisiae deletion strains, locus YPR167C, strain met16, active compounds read low 0.983 | S. cerevisiae deletion strains, strain wtn01, active compounds read low 0.997 | S. cerevisiae strains, strain wild type, active compounds read low 1
